The sample as a whole holds a higher share of hits than the screen did.
Pf apPOL inh – Pf-apPOL DNA polymerase inhibition | Recombinant Pf-apPOL, molecular beacon fluorescence, 1.5 h | inhibition, % at 10 µM | 210,000 tested, 0.25% active
mHTT CaM bind – inhibitors of human mutant huntingtin-calmodulin interaction | AlphaScreen His-mHTT/GST-CaM binding, luminescence | AID 1671202 | 190,000 tested, 3.6% active | P42858 | inhibition, % at 15 µM
Large screens that a line does not name were inactive. Rule as the data show it: active = inhibition above about 50%; inactive = the rest.

CCOc1ccccc1C(=O)N1CCC2(CC1)NC(=O)N(Cc1ccc(Cl)cc1)C2=O	mHTT CaM bind 55
COc1ccccc1N1CCN(C(=O)c2ccc(-c3cccnc3)nc2)CC1	none
Clc1cc(-c2ccccn2)nc(-c2ccccn2)c1	mHTT CaM bind 76 (no result: Pf apPOL inh)
CCc1onc(C)c1C1CCCN1Cc1ccc(N(CC)CC)cc1 (centres undefined)	mHTT CaM bind 67
CCCc1cc(C2CCCN2C(=O)Nc2cc(Cl)ccc2C)no1 (centres undefined)	none
O=C(CN1CCN(c2ccccc2)C1=O)NCc1nc2ccccc2[nH]1	none
C=CCNC(=O)C1CC(=O)N(Cc2ccccc2F)C1 (centres undefined)	none
O=C1C(Nc2cccc(C(F)(F)F)c2)=C(N2CCOCC2)C(=O)c2ccccc21	mHTT CaM bind 66
O=C(C1=C(O)C(=O)N(CCCn2ccnc2)C1c1ccc(F)cc1)c1cc2ccccc2o1 (centres undefined)	none
CCC(=O)Nc1nc2ccccc2n1CC	none
Oc1cc(O)c2ncccc2c1	mHTT CaM bind 100.4
CCOC(=O)c1ccc(NC(=O)CC2COc3ccccc3NC2=O)cc1 (centres undefined)	none
Cc1ccc(S(=O)(=O)NCCC2CCN(C(=O)c3ccccc3)CC2)cc1C	none
CC(NC(=O)c1cn2ccccc2n1)c1cccnc1 (centres undefined)	none
CC(C)NC(=O)c1ccc2ncc3c(=O)n(-c4ccc(Cl)cc4)[nH]c3c2c1	mHTT CaM bind 51
CN(C)S(=O)(=O)c1ccc(C(=O)N2CCN(Cc3nc4ccccc4[nH]3)CC2)cc1	none
CCn1c(N2CCC(C(=O)NCc3ccc(F)cc3)CC2)cc(=O)n(C)c1=O	none
Cc1ccc(N=Cc2cc3c(cc2[N+](=O)[O-])OCO3)cc1I	mHTT CaM bind 55
O=C1C(=O)N(c2cccnc2)C(c2ccccc2[N+](=O)[O-])C1=C(O)c1ccc(Cl)cc1 (centres undefined)	mHTT CaM bind 88
COc1ccccc1N1CCN(c2ccc([N+](=O)[O-])c3cccnc23)CC1	none
CC(C)N1C(=O)C(C)(C(=O)NCc2ccc(Br)cc2)Oc2cccnc21 (centres undefined)	mHTT CaM bind 95
COCCn1cc2c3c(cccc31)CN(C(=O)NCc1ccccc1)CC2	none
Cc1nnc(N2C(=O)C(O)=C(C(=O)c3ccco3)C2c2ccc(Br)cc2)s1 (centres undefined)	none
Cc1ccc(-c2nc3cc(N)ccc3o2)cc1C	none
Cc1ccnc(Nc2nc(-c3ccncc3)cs2)c1	none
CCCC(=O)N1CCCC(c2ccnc(Nc3ccc(C)cc3)n2)C1 (centres undefined)	none
CCN(C(=O)Cc1ccc(OC)cc1)c1nnc(-c2ccccc2)s1	none
COc1ccc(Cl)cc1NC(=O)C1CCN(c2nccc3sc(C)cc23)CC1	none
CCCN1C(=O)/C(=C\c2nc3ccccc3c(=O)n2-c2ccc(OC)cc2)c2ccccc21	none
CC(C)(C)c1ccc(S(=O)(=O)Nc2nccs2)cc1	none
O=C(Cc1nc(-c2cnccn2)n[nH]1)NCc1ccccc1	none
CC1CCCC2(C1)C(C#N)=C(SCC(=O)Nc1ccc(Br)cc1)NC(=O)C2C#N (centres undefined)	mHTT CaM bind 73
Cc1ccc2c(c1)NC(c1ccc([N+](=O)[O-])cc1)C1CC=CC21 (centres undefined)	none
COc1ccccc1-c1nc(C2CCN(C(=O)c3ccc(F)c(Cl)c3)CC2)no1	mHTT CaM bind 92.2
O=C(c1cccc([N+](=O)[O-])c1)N1CCN=C1SCc1ccccc1	none
CC1C(=O)N(Cc2cn(Cc3ccco3)nn2)CCS(=O)(=O)N1Cc1ccc(-c2ccccc2)cc1 (centres undefined)	mHTT CaM bind 63
CCCCNC(=O)c1c(Cl)nc(Cl)c([N+](=O)[O-])c1Cl	mHTT CaM bind 94.0
CC(C)c1cc(C2CCCN2Cc2cc(Cl)ccc2O)on1 (centres undefined)	none
CCC(Sc1nc2ccccc2o1)C(=O)Nc1nnc(C)s1 (centres undefined)	Pf apPOL inh 85
CCOC(=O)c1cc(C)nn1C1CCN(C(=O)c2ccc(F)cc2F)CC1	none
Cc1cc2c(cc(C(=O)N3CCN(C)CC3)n2Cc2cccc(F)c2)s1	mHTT CaM bind 56.0
O=C(N=S1CCC2(C1)OCCO2)c1cc(C(F)(F)F)cc(C(F)(F)F)c1 (centres undefined)	Pf apPOL inh 75.0 (no result: mHTT CaM bind)
CN(C)c1cccc(C(=O)Nc2ccc3c(N4CCCC4)ncnc3c2)c1	mHTT CaM bind 58
O=C(OCC#Cc1cc(C(F)(F)F)cc(C(F)(F)F)c1)c1ccc([N+](=O)[O-])cc1	none (no result: mHTT CaM bind)
COc1ccc(C(CC(=O)N2CCCC2)c2c[nH]c3ccccc23)cc1 (centres undefined)	mHTT CaM bind 91.2
O=[N+]([O-])c1ccccc1CNc1ccc(F)c(F)c1	none
CCOc1ccccc1C(=O)Nc1sc(C)c(CC)c1C(N)=O	none
CC1=C(C(=O)Nc2ccccc2)C(c2cccc(Br)c2)n2nnnc2N1 (centres undefined)	none
Cc1cc(Cl)ccc1OCC(O)CN1CCN(C)CC1 (centres undefined)	none
C=C(C)CN(CC)Cc1ccc([N+](=O)[O-])o1	none
O=C(c1ccccn1)N1CCC(n2nc(-c3ccsc3)ccc2=O)CC1	none
Cn1ccc2c(-c3ccc4[nH]ccc4c3)cc3c(c21)C1CCC3O1 (centres undefined)	mHTT CaM bind 56
Oc1ccc2c(c1)c(-c1ccccc1)nn2-c1ccccc1	mHTT CaM bind 55
Cc1nc(-c2ccccc2)sc1C(=O)N1CCC(CC(=O)NC2CCCCC2)CC1	none
CCC1CCCCN1C/C=C/c1ccc(N(C)C)cc1 (centres undefined)	mHTT CaM bind 68
CC1=C/C(=C/c2ccc(-c3cccc([N+](=O)[O-])c3)o2)C(=O)O1	none
OCCNCC(O)Cn1c2ccccc2c2ccccc21 (centres undefined)	none
Cc1cc(N2CCN(C(=O)c3ccc(Cl)cc3Cl)CC2)c(F)cc1[N+](=O)[O-]	none
CC1CCC(NC(=O)C2c3ccccc3C(=O)N2Cc2ccc(F)cc2)CC1 (centres undefined)	mHTT CaM bind 52
O=C(NCCCN1CCOCC1)c1cc2nc(-c3ccco3)cc(C(F)(F)Cl)n2n1	none
CCC1=NN(C(=O)c2cccc(Cl)c2)C(O)(C(F)(F)F)C1 (centres undefined)	none
COc1ccc(C(=O)N2CCCC(c3ccnc(Nc4cccc(F)c4)n3)C2)cc1 (centres undefined)	mHTT CaM bind 64.0
O=C(Nc1cccc2ncccc12)c1ccccc1	none
COC(=O)c1ccc(Cl)cc1NC(=O)N1CC(C)Oc2ccc(C)cc21 (centres undefined)	none
COc1cc(S(=O)(=O)n2cnc3cc(C)c(C)cc32)c(C)cc1C	none
CCN(CC)c1cc2c(c3c1ccn3C)C1CCC2C1 (centres undefined)	none
CC(=O)n1c2c(c3ccccc31)OC(N)=C(C#N)C2c1ccc(F)cc1 (centres undefined)	none
O=C(Nc1ccc(-c2nc3cc(Cl)ccc3o2)cc1)c1ncn[nH]1	mHTT CaM bind 83
COc1cc(C(=O)Nc2ccc(-n3nncc3-c3ccccc3)cc2)cc(OC)c1OC	none
CCCN1C(=O)Cc2cc(C(=O)N3CCN(c4ccc(C)cc4)CC3)ccc21	none
O=C(NC1CC1)c1cccc(CN2C(=O)C3CCCN3C(=O)c3ccccc32)c1 (centres undefined)	none
Cc1ccc(C(=O)Nc2nn[nH]n2)cc1S(=O)(=O)N1CCOCC1	none
O=C(c1ccoc1)N1CCCC2(C1)Nc1ccccc1NC2=NCc1ccccc1 (centres undefined)	mHTT CaM bind 100
COc1cc(C)c(-c2n[nH]c(C)c2Oc2ccccc2)c(O)c1	none
Cc1cc(C)c(NC(=O)c2cc3c(C)nn(-c4ccccc4)c3s2)c(C)n1	none
CCCCN1C(=O)C(C)(C(=O)Nc2ccc(Cl)cc2)Oc2cccnc21 (centres undefined)	none
CC(C)(CO)NCC(O)Cn1c2ccc(Cl)cc2c2cc(Cl)ccc21 (centres undefined)	mHTT CaM bind 96.7
Cc1cccc(-c2cc(O)cc3sc(=O)oc23)c1	mHTT CaM bind 91
CC(=O)Nc1nc(N)n(-c2ccccc2)n1	none
CCSc1nnc2c(n1)OC(c1cc3c(cc1[N+](=O)[O-])OCO3)Nc1ccccc1-2 (centres undefined)	mHTT CaM bind 53

Compound activity: PubChem, University of Kansas High Throughput Screening Laboratory
